Sm TGR block = S. mansoni TGR enzyme inhibition; Q962Y6; purified TGR, DTNB reduction, TNB absorbance 405 nm; Potency, µM (series often up to 114 µM), usual class: inhibitors; hit rate 3% among 360,000; AID 485364; note: nearly all actives have a fitted effect of over 60% in size
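First, TGR (20 nM dispensed) and NADPH were mixed with compound. Second, a 15 min room-temperature incubation followed. Third, further NADPH and then DTNB were added to start the reaction. Finally, TNB absorbance was monitored kinetically.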
AmpC detergent = blocks E. coli AmpC beta-lactamase in detergent assay. AmpC hydrolysis of nitrocefin, absorbance 480 nm, 0.01% Triton. Potency, µM (doses to about 114 µM), actives largely listed as inhibitors. hit rate 0.041% among 370,000. AID 485294; note: nearly all actives have a fitted effect of over 25% in size
Target sequence (P00811 whole entry, looked up): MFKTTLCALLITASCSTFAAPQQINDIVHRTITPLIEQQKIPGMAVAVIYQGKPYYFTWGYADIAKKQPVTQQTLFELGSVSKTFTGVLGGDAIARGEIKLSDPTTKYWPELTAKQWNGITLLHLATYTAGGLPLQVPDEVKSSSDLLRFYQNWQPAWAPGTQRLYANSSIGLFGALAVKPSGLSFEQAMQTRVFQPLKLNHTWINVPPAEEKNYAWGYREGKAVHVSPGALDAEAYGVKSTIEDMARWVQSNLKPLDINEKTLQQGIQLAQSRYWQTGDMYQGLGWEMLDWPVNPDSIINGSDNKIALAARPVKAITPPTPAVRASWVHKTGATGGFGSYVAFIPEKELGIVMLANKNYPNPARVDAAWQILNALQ
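AmpC (5.3 nM in the dispensed reagent) in 20 mM phosphate pH 7.0 with 0.01% (detergent screen) or 0.0001% Triton X-100 was preincubated with compounds for 15 min at room temperature. Nitrocefin was then added from an 800 uM solution, and hydrolysis was followed at 480 nm.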
AmpC no deterg = inhibitors of E. coli AmpC beta-lactamase without detergent | P00811 | AmpC nitrocefin hydrolysis, absorbance 480 nm, 0.0001% Triton | Potency, µM (series often up to 57.1 µM), most hits filed as inhibitors | hit rate 0.52% among 330,000 | AID 485341; note: nearly all actives have a fitted effect of over 20% in size
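20 mM phosphate pH 7.0 + 0.01% (detergent screen) or 0.0001% Triton X-100; 5.3 nM AmpC reagent; cpd preinc 15 min RT; nitrocefin (800 uM stock) to start; A480 q20 s × 4 min; Activity was normalised to no-enzyme and no-compound control wells.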
AMA1-RON2 inh = inhibitors of Plasmodium falciparum AMA1-RON2 interaction | hit rate 0.2% among 360,000 | AID 720542 | Potency, µM (series often up to 58.2 µM), usual class: inhibitors | AlphaScreen AMA1-biotinylated RON2 peptide binding; note: nearly all actives have a fitted effect of over 45% in size
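AMA1 (3D7) with his tag at 25 nM final met compounds first, then biotinylated RON2 peptide at 25 nM; detection used donor plus acceptor beads, 10 µg/mL apiece, read by AlphaScreen after 30 min at room temperature.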
RE007 growth inh = less growth of the S. pombe RE007 Vpr strain | S. pombe RE007 Vpr strain, BacTiter-Glo ATP luminescence, 24 h | Potency, µM (titrated, usually from 92.2 µM), most hits filed as inhibitors | hit rate 0.21% among 360,000 | AID 651644; active = well fitted falling curve with a large enough effect; inconclusive = small, poorly fitted or top-dose-only effect; inactive = no such curve, though single readings can be large or run the other way; note: nearly all actives have a fitted effect of over 50% in size
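Fission yeast RE007 carrying one integrated HIV-1 vpr copy, seeded at OD 0.01 in PMG+AL medium with 23 nL pinned compound. Grown 24 h at 30 degrees; viability read by BacTiter-Glo luminescence after 5 min.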
Large screens that a line does not name were inactive. Compounds with a hit are over-represented: about 3.2% of the library has one in this group of screens. Unless noted, calls come from the whole dose curve; as a rule, active = well fitted curve in the direction sought with a large enough effect; inconclusive = small, poorly fitted or top-dose-only effect, or another doubt; inactive = no such curve, though single readings can be large; an effect the other way counts as inactive or inconclusive.

O=C1c2ccccc2C(=O)c2cc(S(=O)(=O)Nc3ccccc3)ccc21	Sm TGR block inconclusive, AmpC no deterg 28µM
COc1ccc(C2=NOC3(CC(=O)N(c4ccc(F)cc4)C3=O)C2)cc1 (centres undefined)	Sm TGR block 20µM
COc1ccc([N+](=O)[O-])cc1N(CC(O)CN1CCCCC1)S(=O)(=O)c1ccc(C)cc1 (centres undefined)	Sm TGR block 35µM
COc1ccc(NC(=O)C(c2ccc(C(F)(F)F)cc2)n2c(=O)c(-c3cc4ccccc4[nH]3)nc3ccccc32)cc1 (centres undefined)	none (no result: Sm TGR block, AmpC detergent, AmpC no deterg)
O=C(NNc1ccc(Cl)cc1)c1c(F)cccc1Cl	none
O=C1CCCC(O)=C1Sc1ccccc1C(=O)O	none (no result: Sm TGR block)
Cc1ccc(S(=O)(=O)NCCSc2nnnn2-c2ccc(Cl)c(C(=O)O)c2)cc1	none (no result: AmpC no deterg, AMA1-RON2 inh, RE007 growth inh)
Cc1cccc(C)c1NC(=O)c1ccc([N+](=O)[O-])s1	none
CC(=C\C(=O)O)/C(=C/c1ccco1)C(=O)O	Sm TGR block inconclusive
O=C(O)c1ccccc1Nc1cc(Cl)c2nonc2c1[N+](=O)[O-]	Sm TGR block 0.45µM
Cc1cc(C)c2c(=O)n(CC(=O)NCCCN3CCOCC3)sc2n1	Sm TGR block inconclusive, AmpC detergent 45µM, AmpC no deterg 14µM, RE007 growth inh inconclusive
O=C(Cn1nnc(-c2ccc(F)cc2)n1)OCC(=O)c1ccccc1	Sm TGR block 10µM, AmpC detergent inconclusive
Cc1c(Cl)ccc2c1NC(=O)[C@]21N[C@@H](CCC(N)=O)[C@H]2C(=O)N(c3ccc(F)cc3)C(=O)[C@H]21	Sm TGR block 13µM, AmpC detergent inconclusive
COc1ccccc1CNC(=O)CCS(=O)(=O)c1cccc2nonc12	Sm TGR block 45µM
O=C(c1cc(-c2ccccc2O)on1)N1CCCCC1	none (no result: AmpC no deterg, AMA1-RON2 inh, RE007 growth inh)
CCCCOC(=O)c1ccc(O)cc1	none
COc1ccc(C2=NO[C@@](CC(=O)O)(C(=O)Nc3ccc4c(c3)OCCO4)C2)cc1	Sm TGR block 22µM
Cc1ccc(Sc2c(C)nn(C(=O)COc3ccccc3)c2C)cc1	none (no result: AmpC no deterg, AMA1-RON2 inh, RE007 growth inh)
COc1ccc(C2=NOC3(CC(=O)N(c4ccc(F)cc4)C3=O)C2)c(OC)c1 (centres undefined)	AmpC detergent inconclusive
Cc1sc2nc3c4ccccc4c(NCc4ccco4)nn3c(=O)c2c1C	Sm TGR block 50µM
O=C(NCC(c1cccs1)S(=O)(=O)c1cccs1)c1cccc(F)c1 (centres undefined)	Sm TGR block 20µM (no result: AmpC no deterg, AMA1-RON2 inh, RE007 growth inh)
Cc1cccc(Cn2c(=O)n3nc(-c4ccccc4)nc3c3ccccc32)c1	none (no result: AmpC no deterg, AMA1-RON2 inh, RE007 growth inh)
O=C1C(Cl)=C(N2CCC(C(=O)O)CC2)C(=O)c2ccccc21	none
Cc1[nH]nc2c1C(c1ccc(-c3ccccc3C#N)o1)C(C#N)=C(N)O2 (centres undefined)	Sm TGR block 13µM, AmpC detergent inconclusive
CCCOc1ccc(C(=O)NCC2OCCc3ccccc32)cc1 (centres undefined)	none (no result: AmpC no deterg, AMA1-RON2 inh, RE007 growth inh)
CCOCCCn1c(SCC(=O)Nc2ccccc2OC)nc2ccccc2c1=O	none
COc1ccc(N2C(=O)/C(=C/c3ccc(OC)c(OC)c3)C(=O)NC2=S)cc1	Sm TGR block 10µM
Cc1ccc(-c2cc(C(=O)Nc3cccnc3)c3ccccc3n2)o1	none
CSc1ncc(CN2CCCC(C(=O)Nc3ccc(-c4ccco4)cc3)C2)cn1 (centres undefined)	Sm TGR block 18µM
COc1ccc(NC(=O)c2cc3c(=O)n(C)c4cc(Cl)ccc4c3s2)cc1Cl	none (no result: AmpC no deterg, AMA1-RON2 inh, RE007 growth inh)
CN(C)S(=O)(=O)c1ccc(C(=O)NCCN2C(=O)S/C(=C\c3cccnc3)C2=O)cc1	none
NC(=O)C1CCN(C2CC(=O)N(Cc3cccs3)C2=O)CC1 (centres undefined)	Sm TGR block 35µM, RE007 growth inh inconclusive
Cc1cc(C)c2c(=O)n(CC(=O)N3CCC(Cc4ccccc4)CC3)sc2n1	AmpC detergent inconclusive (no result: AMA1-RON2 inh, RE007 growth inh)
CCOC(=O)C1=C(C)NC2=C(C(=O)CCC2)C1c1ccc(O)c(OCC)c1 (centres undefined)	AmpC detergent inconclusive
NC(=O)C1(N2CCCCC2)CCN(Cc2nc3ccccc3c(=O)[nH]2)CC1	AmpC no deterg 0.316µM
O=C(O)C1Nc2c(C(=O)N3CCOCC3)cccc2C2C=CCC12 (centres undefined)	Sm TGR block inconclusive, AmpC detergent inconclusive
Cc1ccc(S(=O)(=O)N2CCN(C(=O)/C=C/c3ccco3)CC2)cc1	Sm TGR block 50µM
Cc1ccc(NC(=O)c2ccccc2)cc1-n1cnnn1	Sm TGR block 20µM, AmpC detergent inconclusive
COc1ccc(NC(=O)CCS(=O)(=O)c2cccc3nonc23)cc1	Sm TGR block inconclusive

Assay outcomes from PubChem.
